Experimental data published in PubChem BioAssay (Tox21).
Inconclusive results are not listed. Active and inactive are the calls of the source. Calls follow the shape of the full dose curve.

target: Acetylcholinesterase (Homo sapiens) (UniProt P22303); assay: Acetylcholinesterase (AChE) small molecule antagonists: colormetric cell-based qHTS assay (AID 1347395); settings: SH-SY5Y cells AChE activity, colorimetric (Ellman); series mostly up to 115 µM; activity, negative = inhibition: at the top concentration; also: nearly all actives have a fitted effect of over 30% in size
From the text: National Center for Advancing Translational Sciences [NCATS]
Division of Preclinical Innovation [DPI]
U.S. Environmental Protection Agency [EPA]
National Institutes of Environmental Health Sciences [NIEHS]
National Toxicology Program [NTP]
U.S. Food and Drug Administration [FDA]
Acetylcholinesterase (AChE) is the primary cholinesterase in the body that hydrolyzes a key neurotransmitter, acetylcholine. Inhibition of AChE activity can lead to neurotoxicity. The known inhibitors include organophosphorous pesticides (OP), chemical warfare agents, drugs, and various phytochemicals.
A homogenous cell-based assay using the Amplite Colormetric acetylcholinesterase assay kit (AAT Bioquest, Sunnyvale, CA) was used to evaluate the chemicals in the Tox21 10K library that inhibit AChE activity. The assay uses 5, 5-dithiobis-(2-nitrobenzoic acid) (DTNB) to quantify the thiocholine produced from the hydrolysis of acetylthiocholine by AChE from the SH-SY5Y cells.
Tox21 Assay Protocol Summary:
For the cell-based AChE assay, 2,000 SH-SY5Y cells in 4 uL/well were dispensed into black, clear-bottom 1536-well plates using a Multidrop Combi dispenser (Thermo Scientific, MA). The assay plates were incubated overnight at 37 C to allow cells to attach to the wells, followed by the transfer of 23 nL of compound or DMSO (vehicle control) by a Pintool Station (Wako Automation, CA). The plates were incubated for 30 min at 37 C and 5% CO2, followed by the addition of 4 uL of detection cocktail solution (DTNB, acetylthiocholine) into each well using a Flying Reagent Dispenser (Beckman Coulter, CA) and then 90 min incubation at 37 C.
% is scaled to controls: 0 for no effect and ±100 for the full control effect.

Sequence of Acetylcholinesterase (Homo sapiens) (P22303 whole entry, looked up): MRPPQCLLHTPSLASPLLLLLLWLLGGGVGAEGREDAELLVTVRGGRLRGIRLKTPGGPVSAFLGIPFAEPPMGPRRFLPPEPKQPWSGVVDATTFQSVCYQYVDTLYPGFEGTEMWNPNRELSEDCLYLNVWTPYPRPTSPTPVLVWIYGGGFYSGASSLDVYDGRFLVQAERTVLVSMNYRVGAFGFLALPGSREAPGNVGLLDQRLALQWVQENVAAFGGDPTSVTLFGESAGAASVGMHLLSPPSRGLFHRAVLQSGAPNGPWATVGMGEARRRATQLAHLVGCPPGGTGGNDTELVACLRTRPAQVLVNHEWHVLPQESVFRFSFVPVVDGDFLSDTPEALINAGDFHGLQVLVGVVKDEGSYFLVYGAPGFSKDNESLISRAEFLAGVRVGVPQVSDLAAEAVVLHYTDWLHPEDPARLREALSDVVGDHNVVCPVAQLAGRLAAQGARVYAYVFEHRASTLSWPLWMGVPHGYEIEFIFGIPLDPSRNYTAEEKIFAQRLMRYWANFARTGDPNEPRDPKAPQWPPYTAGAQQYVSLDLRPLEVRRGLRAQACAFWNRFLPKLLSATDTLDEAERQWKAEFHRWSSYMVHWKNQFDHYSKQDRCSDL

SMILES	Potency	activity, negative = inhibition
O=C(O)Cc1ccccc1Nc1c(Cl)cccc1Cl	inactive	–
Cn1c(=O)c2c(ncn2CCO)n(C)c1=O	–	3.53% [at 52.9 µM] (inactive)
CCS(=O)(=O)c1ccc(OC)c(C(=O)OC)c1	–	0.455% [at 52.9 µM] (inactive)
CC(=O)Oc1cccc(O)c1	–	1.52% [at 52.9 µM] (inactive)
C=C(C)c1cccc(C(=C)C)c1	–	2.2% (inactive)
CC(C)OB(OC(C)C)OC(C)C	inactive	–
CCN(CC)CCOC(=O)C(c1ccccc1)C1CCCCC1 (stereo not given)	–	-0.0881% [at 52.9 µM] (inactive)
CC(C)[C@H]1CC[C@@H](C)CC1=O	–	-3.26% (inactive)
CC(C)(C)C(=O)NCCCC(=O)O	–	-2.99% [at 52.9 µM] (inactive)
Cc1ccccc1C(N)=O	–	0.535% (inactive)
CCC(Cl)CC(Cl)C(Cl)C(Cl)C(Cl)C(C)Cl (stereo not given)	–	-0.388% [at 23.6 µM] (inactive)
CCCC(=O)OCC(COC(=O)CCC)OC(=O)CCC	–	1.14% (inactive)
O=C1c2ccccc2C(=O)c2cc(S(=O)(=O)O)ccc21	–	1.87% (inactive)
CC(C)(C)NCC(O)COc1ccccc1OCC1CCCO1 (stereo not given)	–	-0.958% [at 52.9 µM] (inactive)
COc1ccc(C(c2ccc(OC)cc2)C(Cl)(Cl)Cl)cc1	–	0% (inactive)
CN=C(NC#N)NCCSCc1nc[nH]c1C	inactive	–
O=C(O)CCCCC(=O)O	inactive	–
CCN1CCN(C(=O)N[C@@H](C(=O)N[C@@H]2C(=O)N3[C@@H]2SC(C)(C)[C@H]3C(=O)O)c2ccccc2)C(=O)C1=O	–	-2% [at 52.9 µM] (inactive)
C[C@@H](O)C(=O)O	–	0.186% (inactive)
Nc1ncnc(Nc2ccccc2)n1	–	2.32% [at 52.9 µM] (inactive)

SMILES	Potency	activity, negative = inhibition
ON=C1CCCCC1	inactive	–
CCCS(=O)c1ccc2nc(NC(=O)OC)[nH]c2c1 (stereo not given)	–	5.85% [at 52.9 µM] (inactive)
CC(COC(C)(C)C)OCCCO (stereo not given)	–	6.07% (inactive)
CC1(C)O[C@@H]2C[C@H]3[C@@H]4CCC5=CC(=O)C=C[C@]5(C)[C@@]4(F)[C@@H](O)C[C@]3(C)[C@]2(C(=O)CO)O1	inactive	–
C[C@H]1C[C@@H](O)CC(C)(C)C1	–	3.51% (inactive)
O=C(O)CCNC(=O)c1ccc(N=Nc2ccc(O)c(C(=O)O)c2)cc1	–	0.981% [at 52.9 µM] (inactive)
CCC(C)OC(=O)N1CCCCC1CCO (stereo not given)	–	-4.37% (inactive)
CCCCCC1C(=O)CCC1CC(=O)OC (stereo not given)	inactive	–
CC(C)CCCC(C)CCCC(C)CCCCC(C)CCCC(C)CCCC(C)C (stereo not given)	–	-1.94% [at 52.9 µM] (inactive)
Cc1c(-c2cccnc2)c2ccccc2n1CCCCC(=O)O	–	-2.43% (inactive)
CCCCCCCCCCCCCCO	inactive	–
NCCNCCO	–	-1.67% (inactive)
CCCCCCCCCCCC(=O)OC[C@@H](O)[C@H]1OC[C@H](OCCO)[C@H]1OCCO	–	8.32% (inactive)
Cc1cccc(C)c1NC(=O)CN1CCN(CCCC(c2ccc(F)cc2)c2ccc(F)cc2)CC1	–	0.552% [at 52.9 µM] (inactive)
COCC(=O)O	inactive	–
OC12N=C(c3ccccc3)SC1Cc1cc(Cl)ccc12 (stereo not given)	–	0.0931% (inactive)
CCC(C)c1nccnc1OC (stereo not given)	–	8.3% (inactive)
O=[N+]([O-])c1ccccc1Nc1ccccc1	–	0.511% (inactive)
Brc1cc(Br)cc(Br)c1	–	0.323% (inactive)
Cc1cc(=O)[nH]c(C(C)C)n1	inactive	–
